The nature of assay [1]: Cell Viability - Mesenchymal (AID 546).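 Also: cells exposed to compound for 40 hours before reading; 0% = DMSO only and -100% = 100 µM tamoxifen.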 The following applies: mesenchymal cells viability, qHTS; activity change, negative = cytotoxicity: at 91.7 µM (top of the series). In outline:
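Human kidney mesenchymal cells from normal renal glomeruli, 1000 cells/well, rested 5 hr at 37 °C, then treated 40 hr at 37 °C in complete medium. Cellular ATP read by CellTiter-Glo luminescence; AC50 from Hill-equation fits.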
(In general: In qHTS, concentration-response curves come from the screen itself.)

The nature of assay [2]: Cellular Toxicity (caspase-3) HepG2 (AID 654).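 Also: cells exposed to compound for 16 hours before reading; 0% = DMSO alone and 100% = caspase signal from 100 µM tamoxifen.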 In outline:
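HepG2 cells (1500/well) in complete medium were treated with compounds for 16 hr at 37 °C. Caspase-3/7 activity was then read as luminescence from peptide-aminoluciferin cleavage. AC50 came from Hill fits, normalized to DMSO and 100 uM tamoxifen.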

Assay [3] is described as follows: Cellular Toxicity (caspase-3) Jurkat (AID 655).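 Also: cells exposed to compound for 16 h at 37 °C before reading.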 Also: potency is read from the fitted curve at half-maximal effect. The method in brief: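 Jurkat cells (5000/well) in complete medium exposed 16 h at 37 C; caspase-3/7 activity read by Caspase-Glo luminescence after 20 min at room temperature. Normalized to DMSO and 100 uM tamoxifen; AC50 from Hill fits.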
Assay [4] in a line: Cellular Toxicity (caspase-3) HUV-EC-C (AID 656).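 Also: 0% = DMSO basal and 100% = 100 µM tamoxifen.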 In outline: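 HUV-EC-C cells (1000/well) in complete medium, compound-treated 16 h at 37 °C; caspase-3/7 activity read by Caspase-Glo 3/7 luminescence. Normalized to DMSO (basal) and 100 uM tamoxifen (100%); AC50 from Hill-equation concentration-response fits.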
A short description of assay [5]: Cellular Toxicity (caspase-3) SHSY5Y (AID 657). In outline:
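SH-SY5Y human neuroblastoma cells, 1500/well, exposed to compound for 16 hours at 37 °C in complete medium. Caspase-3/7 activity read by Caspase-Glo luminescence after 1 hr at room temperature, normalized to DMSO and 10 uM staurosporine; AC50 from Hill fit.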

Assay [6] in a line: Cellular Toxicity (caspase-3) BJ (AID 658).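 Also: 0% = DMSO basal and 100% = 10 µM staurosporine.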 In outline: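 BJ human foreskin fibroblasts, 1000 cells/well, treated 16 hours at 37 °C in complete medium; caspase 3/7 activity by Caspase-Glo luminescence after 1 hr at room temperature. Normalized to DMSO and 10 uM staurosporine; AC50 from Hill fits.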
Assay [7] can be described thus: Cellular Toxicity (caspase-3) MRC-5 (AID 659).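 Also: 0% = DMSO basal and 100% = 10 µM staurosporine.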 The settings on record: Potency: caspase-3 activation. The method in brief:
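MRC-5 human normal lung fibroblasts, 1500 cells/well, treated 16 h at 37 °C in complete medium. Caspase 3/7 measured by Caspase-Glo luminescence after 1 h at room temperature. Normalized to DMSO and 10 uM staurosporine; AC50 from Hill fit.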

Assay [8] can be described thus: Cellular Toxicity (caspase-3) Mesangial (AID 660). In outline:
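Human renal glomerular mesangial cells (1000/well) were treated with compounds for 16 h at 37 °C in complete medium, then caspase 3/7 activity was read by Caspase-Glo luminescence. Data were normalized to DMSO and 100 uM tamoxifen; AC50 from Hill fits.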

The nature of assay [9]: Cellular Toxicity (caspase-3) SK-N-SH (AID 661). Also: potency is read from the fitted curve at half-maximal effect.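 As to caspase-3 activation: 0% = DMSO basal and 100% = 10 µM staurosporine.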 In outline:
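SK-N-SH human neuroblastoma cells (1500/well) were treated with compounds for 16 hr at 37 °C in complete medium; caspase 3/7 activity was read by Caspase-Glo luminescence. AC50 came from Hill fits of data normalized to DMSO and 10 uM staurosporine.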

A short description of assay [10]: Cellular Toxicity (caspase-3) H-4-II-E (AID 663). Also: potency is read from the fitted curve at half-maximal effect.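 As to caspase-3 activation: cells exposed to compound for 16 hr before readout; 0% = DMSO basal and 100% = 100 µM tamoxifen.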 The following applies: Potency: caspase-3 activation. In outline: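 Rat hepatoma H-4-II-E cells (1500/well) plated 5 hr, then exposed to compound titrations for 16 hr at 37 °C. Caspase-Glo 3/7 luminescence read after 20 min at RT; data normalized to DMSO and 100 uM tamoxifen, AC50 from Hill fits.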
The nature of assay [11]: Cellular Toxicity (caspase-3) N2a (AID 665).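 Also: compound exposure lasted 16 h at 37 °C before readout.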 Also: potency is read from the fitted curve at half-maximal effect. The following applies: Potency: caspase-3 activation. The method in brief:
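Mouse N2a neuroblastoma cells (1500/well) were treated with compounds for 16 h at 37 °C, then caspase-3/7 activity was read by Caspase-Glo luminescence after 1 h at room temperature. Data were normalized to DMSO and 10 uM staurosporine; AC50 from Hill fits.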

Assay [12] in a line: Cellular Toxicity (caspase-3) NIH 3T3 (AID 666).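 Also: caspase signal read after 16 h compound exposure.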 Also: potency is read from the fitted curve at half-maximal effect.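 As to caspase-3 activation: 0% = DMSO basal and 100% = 100 µM tamoxifen stimulation.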 In outline:
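Mouse NIH 3T3 fibroblasts (1000 cells/well) were treated with compound for 16 hr at 37°C in complete medium; caspase-3/7 activity was read by Caspase-Glo luminescence. Normalized to DMSO and 100 uM tamoxifen; AC50 from Hill fits.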

The nature of assay [13]: Cellular Toxicity (caspase-3) Renal Proximal Tubule (AID 667).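 Also: cells exposed to compound for 16 hours at 37 °C before detection; 0% = DMSO basal and 100% = 10 µM staurosporine.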 In outline: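 Freshly isolated primary rat kidney proximal tubule cells, 1000/well, treated 16 hr at 37 °C, then Caspase-Glo 3/7 luminescence after 1 hr. Normalized to DMSO and 10 uM staurosporine; AC50 from Hill fit.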
In assay [14] the target is Cytochrome P450 3A4 (Homo sapiens) (UniProt P08684). The assay can be described thus: qHTS Assay for Inhibitors and Substrates of Cytochrome P450 3A4 (AID 884). Also: % is scaled to controls: 0 for no effect and ±100 for the full control effect; nearly all actives have a fitted effect of over 50% in size. The method in brief: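 20 nM human CYP3A4 with 25 uM Luciferin-PPXE (at KM) in 200 mM KPO4, preincubated 10 min with compound; NADPH regeneration started a 60 min RT reaction. Luciferin detected by luminescence, normalized to 57 uM ketoconazole as full inhibition.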

The target in assay [15] is 3',5'-cyclic-AMP phosphodiesterase 4B (Homo sapiens) (UniProt Q07343). The assay can be described thus: qHTS Assay for Inhibitors of PDE-IV (AID 607; active = well fitted activation curve with a large enough effect in the main read-out, with a control signal flat, not every such curve was filed as active; also: % of control where 0% means no effect). In outline: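 ACTOne HEK293 cells carry a modified cAMP-gated CNG channel and express endogenous PDE4; plated 1000 cells/well, compounds up to 22.9 uM final. Membrane-potential dye fluorescence (ex 535/em 590) was read; parental cells received 10 uM forskolin + 100 uM RO 20-1724.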

Assay [16] addresses Cytochrome P450 2C9 (Homo sapiens) (UniProt P11712). The assay can be described thus: qHTS Assay for Inhibitors and Substrates of Cytochrome P450 2C9 (AID 883). Also: potency is read from the fitted curve at half-maximal effect; nearly all actives have a fitted effect of over 60% in size. The method in brief: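 Human CYP2C9 (10nM) with Luciferin-H at 100uM (its KM) in 25mM KPO4; compound preincubated 10 min at 37C, then NADPH regeneration for 60 min at 37C. Luciferin read by luminescence after detection reagent; normalized to 57uM sulphaphenazole as full inhibition.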

For assay [17], the target named is Cytochrome P450 3A4 (Homo sapiens) (UniProt P08684). The assay can be described thus: qHTS Assay for Activators of Cytochrome P450 3A4 (AID 885). Also: nearly all actives have a fitted effect of over 65% in size. In outline:
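20nM CYP3A4 + 25uM Luciferin-PPXE (=KM), 200mM KPO4; cpd 10 min RT; NADPH regen, 60 min RT; stop w/ detection buffer, 20 min; luminescence. Normalized to 57 uM ketoconazole.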

A number with no mark means an inactive call. Records with an inconclusive call do not appear. Active and inactive are the calls of the source. Unless noted, calls follow the shape of the dose curve; as a rule, active = well fitted curve in the direction sought with a large enough effect; inconclusive = small, poorly fitted or top-dose-only effect, or another doubt; inactive = no such curve, though single readings can be large; an effect the other way counts as inactive or inconclusive. Numbered stars: 1 amine (or outer) side, 2 acyl side, 3 side chain; on linkers, the order of the positions; unused ones are H or OH. Bridge positions count the residues as written; N and C are the ends. Square brackets hold non-standard residues; d marks the D form. Peptide text beside a SMILES is read from it. I, II: the chains in the order shown. Actinocin(9to1) = Cc1c2oc3c(C)ccc(C(=O)[*:1])c3nc-2c(C(=O)[*:2])c(N)c1=O; NMeV = CN[C@H](C(=O)O)C(C)C; Sar = CNCC(=O)O

Data on 7 molecules can be found in PubChem BioAssay (NCATS).

Chain of Cytochrome P450 3A4 (Homo sapiens) (P08684 whole entry, looked up): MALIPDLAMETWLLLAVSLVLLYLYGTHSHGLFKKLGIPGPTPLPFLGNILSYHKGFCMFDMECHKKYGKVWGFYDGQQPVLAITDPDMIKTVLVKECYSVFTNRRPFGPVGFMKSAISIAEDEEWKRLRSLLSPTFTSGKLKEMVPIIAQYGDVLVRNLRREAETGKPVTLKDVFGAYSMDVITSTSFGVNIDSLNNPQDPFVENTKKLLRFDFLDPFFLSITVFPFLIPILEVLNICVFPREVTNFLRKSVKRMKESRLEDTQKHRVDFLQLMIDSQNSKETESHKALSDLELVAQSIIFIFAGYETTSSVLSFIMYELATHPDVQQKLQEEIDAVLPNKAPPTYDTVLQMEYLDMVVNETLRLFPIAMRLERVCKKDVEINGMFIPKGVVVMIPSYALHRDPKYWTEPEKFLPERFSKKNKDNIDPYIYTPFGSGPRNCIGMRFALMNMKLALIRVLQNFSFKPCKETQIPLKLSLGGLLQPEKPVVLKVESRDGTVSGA
Chain of 3',5'-cyclic-AMP phosphodiesterase 4B (Homo sapiens) (Q07343 whole entry, looked up): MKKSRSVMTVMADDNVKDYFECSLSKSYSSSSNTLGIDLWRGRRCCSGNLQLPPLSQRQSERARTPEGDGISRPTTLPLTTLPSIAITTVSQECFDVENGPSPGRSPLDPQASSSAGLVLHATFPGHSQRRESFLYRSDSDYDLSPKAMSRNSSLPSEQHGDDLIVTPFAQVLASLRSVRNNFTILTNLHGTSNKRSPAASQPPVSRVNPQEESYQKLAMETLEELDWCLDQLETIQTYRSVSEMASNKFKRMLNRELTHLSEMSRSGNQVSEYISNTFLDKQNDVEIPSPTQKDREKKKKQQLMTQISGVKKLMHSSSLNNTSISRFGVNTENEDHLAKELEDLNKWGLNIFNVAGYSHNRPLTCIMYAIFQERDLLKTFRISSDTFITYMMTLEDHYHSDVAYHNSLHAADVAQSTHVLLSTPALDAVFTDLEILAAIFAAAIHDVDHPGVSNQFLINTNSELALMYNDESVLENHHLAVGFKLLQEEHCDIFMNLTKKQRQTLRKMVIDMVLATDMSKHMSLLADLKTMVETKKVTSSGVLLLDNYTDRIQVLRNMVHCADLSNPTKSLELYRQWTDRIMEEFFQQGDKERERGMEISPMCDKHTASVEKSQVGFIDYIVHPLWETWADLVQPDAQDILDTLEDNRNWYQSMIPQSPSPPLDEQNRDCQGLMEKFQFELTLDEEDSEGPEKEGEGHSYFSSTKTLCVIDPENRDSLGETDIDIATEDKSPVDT
Chain of Cytochrome P450 2C9 (Homo sapiens) (P11712 whole entry, looked up): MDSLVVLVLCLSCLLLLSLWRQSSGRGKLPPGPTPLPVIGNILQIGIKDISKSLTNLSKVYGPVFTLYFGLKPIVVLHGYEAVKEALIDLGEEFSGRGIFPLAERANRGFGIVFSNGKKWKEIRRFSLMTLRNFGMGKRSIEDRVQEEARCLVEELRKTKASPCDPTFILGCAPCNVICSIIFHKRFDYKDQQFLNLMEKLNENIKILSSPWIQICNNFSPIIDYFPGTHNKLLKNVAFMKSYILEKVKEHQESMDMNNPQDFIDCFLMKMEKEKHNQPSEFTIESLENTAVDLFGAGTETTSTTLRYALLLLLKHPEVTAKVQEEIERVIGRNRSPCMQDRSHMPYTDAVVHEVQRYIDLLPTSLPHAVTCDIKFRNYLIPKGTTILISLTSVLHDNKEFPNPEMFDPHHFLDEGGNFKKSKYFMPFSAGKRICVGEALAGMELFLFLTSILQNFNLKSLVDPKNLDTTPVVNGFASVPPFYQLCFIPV

Take `O=C(O)CCCCC(=O)O`: the activity change, negative = cytotoxicity in assay [1] is 3.41%. Besides, the Potency entry in assay [2], in [3], in [5], in assay [7], in assay [9] and in [10] was “inactive” throughout. The Potency entry in assay [11], in [12] and in [14] was “inactive” in each case. The molecule was classed as inactive in [4], in assay [6], in [8] and in [13].
In the case of `CN1CCN(CCCN2c3ccccc3Sc3ccc(S(=O)(=O)N(C)C)cc32)CC1`, the call in [15] was inactive.
On the same count and under the same terms, then `CC(=O)c1ccc2c(c1)N(CCCN1CCC(CCO)CC1)c1ccccc1S2`, with “inactive”; and `O=C(OCCOCCO)c1ccccc1Nc1cccc(C(F)(F)F)c1`, with “inactive”.
`C=C(CC)C(=O)c1ccc(OCC(=O)O)c(Cl)c1Cl`: in assay [1], the activity change, negative = cytotoxicity was -21.9%. Besides, the molecule was classed as inactive in [15], in assay [4], in assay [6], in [8] and in assay [13]. In addition, the Potency entry in [2], in [3], in assay [5], in assay [7], in [9] and in assay [10] was “inactive” throughout. The Potency entry in assay [11], in assay [12] and in [14] was “inactive” each time. The Potency in assay [16] is 631 nM (active).
With `Cc1c2oc3c(C)ccc(C(=O)N[C@@H]4C(=O)N[C@H](C(C)C)C(=O)N5CCC[C@H]5C(=O)N(C)CC(=O)N(C)[C@@H](C(C)C)C(=O)O[C@@H]4C)c3nc-2c(C(=O)N[C@@H]2C(=O)N[C@H](C(C)C)C(=O)N3CCC[C@H]3C(=O)N(C)CC(=O)N(C)[C@@H](C(C)C)C(=O)O[C@@H]2C)c(N)c1=O` (I: T[dV]P[Sar][NMeV] / II: T[dV]P[Sar][NMeV]; ester I:1-I:C, II:1-II:C; linker I:N-II:N via Actinocin(9to1)), the activity change, negative = cytotoxicity in assay [1] was -18.7%. For the same molecule, the Potency result in [2], in [7] and in assay [17] was “inactive” in each case. In addition, the Potency was 3.98 nM (active) in assay [3]; 15.8 nM (active) in assay [9]; 126 nM (active) in [10]; 7.94 nM (active) in assay [11]; 25.1 nM (active) in assay [12]. The result in assay [4], in [6] and in assay [8] was inactive.
On to `O=C1OC(c2ccc(O)cc2)(c2ccc(O)cc2)c2ccccc21`, for which the activity change, negative = cytotoxicity in assay [1] is -12.7%. Moreover, the Potency result in [2], in assay [3], in assay [5], in [7], in assay [9] and in [10] was “inactive” throughout. Besides, the Potency result in assay [11], in assay [12] and in assay [17] was “inactive” throughout. Further, the call in assay [4], in [6], in assay [8] and in [13] was inactive.
